Several values for one entry are separate records, joined by “and”; a condition that tells them apart may be missing. Equal values may be shown once. Inconclusive results are not listed. The source holds several records for some structures; these can differ, active in one and inactive in another. Activity calls are given as the source filed them. Unless noted, the call rests on the fitted dose curve; in most records, active means well fitted curve in the direction sought with a large enough effect in the repeat runs; inconclusive means weak or mixed curves; inactive means no such curve, though single readings can be large; an effect the other way counts as inactive or inconclusive.
Columns and labels:
[1] = qHTS assay to identify small molecule agonists of the hypoxia (HIF-1) signaling pathway - cell viability counter screen (AID 1224844; calls by dose curve; further: nearly all actives have a fitted effect of over 50% in size)
Method in brief: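 Cytotoxicity was measured in parallel with the HRE-driven beta-lactamase readout: after 17 hrs of compound exposure at 37C, HRE-bla ME-180 cells received CellTiter-Glo and luminescence was recorded 30 min later.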

[2] = qHTS assay to identify small molecule agonists of H2AX (AID 1224845; active means well fitted activation curve with a large enough effect in the signal ratio in the repeat runs, not every such curve was filed as active; the % refers to the signal ratio)
Method in brief: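 Wild-type CHO-K1 cells plated overnight, then exposed 3 hr at 37C to compounds at 15 concentrations (0.76% DMSO). Lysed, then HTRF anti-pH2AX(S139)-cryptate/anti-H2AX-d2 detection after 24 hr at room temperature; emissions 665 and 620 nm.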

[3] = qHTS assay to identify small molecule agonists of H2AX - cell viability counter screen (AID 1224847; calls by dose curve; further: nearly all actives have a fitted effect of over 30% in size; further: potency means the concentration at half of the fitted maximal effect)
Method in brief: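 CHO-K1 wt, 1000 cells/well, o/n 37C; cpds 15 conc, 3 h 37C, 0.76% DMSO; CellTiter-Glo, 30 min RT, luminescence.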

[4] = qHTS RealTime-Glo MT Cell Viability Assay in HepG2 cells - 24 hour (AID 1224867); further: nearly all actives have a fitted effect of over 50% in size
Method in brief: (§1)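 qHTS, HepG2, 600 cells/well, RealTime-Glo (NanoLuc + prosubstrate) added with cells; 5 h preincubation; DMSO compound addition; 37 C; luminescence at 0/8/16/24/32/40 h.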

[5] = qHTS RealTime-Glo MT Cell Viability Assay in HEK293 cells - 32 hour (AID 1224868); further: nearly all actives have a fitted effect of over 50% in size; further: potency means the concentration at half of the fitted maximal effect
Method in brief: (§2)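 Assay medium contained NanoLuc luciferase plus cell-permeant prosubstrate, added with HEK293 cells at 600 cells/well. After 5 h at 37 C/5% CO2 compounds were added; plates stayed at 37 C for 40 h with serial luminescence reads.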

[6] = A CellTox Green Cytotoxicity Assay to monitor cytotoxicity in HEK293 cells - 0 hour (AID 1224869); further: nearly all actives have a fitted effect of over 50% in size
Method in brief: (§3)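 Cells (HEK293, 600/well) and dye reagent are dispensed together. After 5 h at 37 C, 23 nL compound is pinned in. Plates stay at 37 C for 40 h with fluorescence read at 0h, 8h, 16h, 24h, 32h and 40h.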

[7] = qHTS RealTime-Glo MT Cell Viability Assay in HepG2 cells - 40 hour (AID 1224870); further: nearly all actives have a fitted effect of over 50% in size; further: potency means the concentration at half of the fitted maximal effect
Method in brief: (§4)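 HepG2 cells mixed with RealTime-Glo MT reagents (NanoLuc plus cell-permeant prosubstrate) were seeded at 600 cells/well, incubated 5 h at 37 C/5% CO2, then pinned with compounds in DMSO; nonlytic luminescence tracked viability during 40 h treatment.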

[8] = A CellTox Green Cytotoxicity Assay to monitor cytotoxicity in HEK293 cells - 40 hour (AID 1224871); further: nearly all actives have a fitted effect of over 45% in size; further: potency means the concentration at half of the fitted maximal effect
Method in brief: as §3

[9] = qHTS RealTime-Glo MT Cell Viability Assay in HEK293 cells - 16 hour (AID 1224872); further: nearly all actives have a fitted effect of over 50% in size; further: potency means the concentration at half of the fitted maximal effect
Method in brief: as §2

[10] = qHTS RealTime-Glo MT Cell Viability Assay in HepG2 cells - 8 hour (AID 1224873); further: nearly all actives have a fitted effect of over 55% in size
Method in brief: as §4

[11] = qHTS RealTime-Glo MT Cell Viability Assay in HEK293 cells - 40 hour (AID 1224874); details: RealTime-Glo luminescence; max response: stronger effect = lower value; further: nearly all actives have a fitted effect of over 50% in size; further: potency means the concentration at half of the fitted maximal effect
Method in brief: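 Real-time viability in HEK293: signal arises when living cells convert a prosubstrate for NanoLuc in the medium, so luminescence tracks viable cell number. Compound (23 nL, DMSO) added 5 h post-seeding; kinetic reads at 0–40 h, 37 C.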

[12] = A CellTox Green Cytotoxicity Assay to monitor cytotoxicity in HEK293 cells - 24 hour (AID 1224875); further: nearly all actives have a fitted effect of over 45% in size
Method in brief: as §3

[13] = A CellTox Green Cytotoxicity Assay to monitor cytotoxicity in HepG2 cells - 16 hour (AID 1224876); further: nearly all actives have a fitted effect of over 45% in size
Method in brief: (§5)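 Cells and non-lytic dye reagent are dispensed together (600 HepG2 cells/well) and incubated 5 h before DMSO compound transfer. Kinetic fluorescence is then recorded in the same wells during 40 h at 37 C.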

[14] = qHTS RealTime-Glo MT Cell Viability Assay in HepG2 cells - 32 hour (AID 1224877); further: nearly all actives have a fitted effect of over 55% in size
Method in brief: as §1

[15] = A CellTox Green Cytotoxicity Assay to monitor cytotoxicity in HepG2 cells - 24 hour (AID 1224878); further: nearly all actives have a fitted effect of over 45% in size
Method in brief: as §5

[16] = A CellTox Green Cytotoxicity Assay to monitor cytotoxicity in HepG2 cells - 40 hour (AID 1224879); further: nearly all actives have a fitted effect of over 40% in size
Method in brief: as §5

[17] = qHTS assay to identify small molecule agonists of the hypoxia (HIF-1) signaling pathway (AID 1224846; active means well fitted activation curve with a large enough effect in the signal ratio in the repeat runs, not every such curve was filed as active; the % refers to the signal ratio)
Method in brief: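 Compounds from the Tox21 10K library, dissolved in DMSO, are tested for induction of a hypoxia response element–controlled beta-lactamase reporter in ME-180 cells. Exposure lasts 17 hrs at 37C after a 5 hr settling period, followed by CCF4-AM FRET substrate.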

[18] = qHTS assay to identify small molecule antagonists of the estrogen related receptor (ERR) signaling pathway from Tox21 library (AID 1224848); further: nearly all actives have a fitted effect of over 50% in size; further: potency means the concentration at half of the fitted maximal effect
Method in brief: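 First, 2,000 ERR cells per well were plated and held 6 h at 37 C/5% CO2. Next, compounds in DMSO were pinned in and left 18 h at 37 C. Finally, ONE-Glo was added and luminescence read after 30 min at room temperature.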

[19] = qHTS assay to identify small molecule agonists of the estrogen related receptor (ERR) signaling pathway from Tox21 library (AID 1224849; calls by dose curve; further: nearly all actives have a fitted effect of over 15% in size); details: ERR reporter cell line, ONE-Glo luciferase, 18 h; at 92.4 µM (top of the series) unless noted
Method in brief: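 Cells carrying the ERR reporter were plated and allowed to settle for 6 h, exposed to library compounds for 18 h at 37 C, then lysed with ONE-Glo and luminescence measured.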
On the % scale 0 is the no-effect control and ±100 the full control effect.

CCCCCCCCCC(=O)O[C@H]1CC[C@H]2[C@@H]3CCC4=CC(=O)CC[C@@H]4[C@H]3CC[C@]12C
inactive: Potency [1] | Potency [2] | Potency [3] | Potency [4] | Potency [5] | Potency [6] | Potency [7] | Potency [8] | Potency [9] | Potency [10] | max response [11] 3.16% | Potency [12] | Potency [13] | Potency [14] | Potency [15] | Potency [16]

O=Cc1ccc(Cl)cc1Cl
inactive: Potency [1] | Potency [2] | outcome [17] | Potency [3] | Potency [18] | activity change, positive = activation [19] -10.7% | Potency [4] | Potency [5] | Potency [6] | Potency [7] | Potency [8] | Potency [9] | Potency [10] | max response [11] -1.06% | Potency [13] | Potency [14] | Potency [15] | Potency [16]

O=C(Nc1ccccc1)Nc1ccnc(Cl)c1
active: Potency [18] 24.3 µM | Potency [5] 19.5 µM | Potency [11] 19.5 µM
inactive: Potency [1] | Potency [2] | activity change, positive = activation [19] -55.6% | Potency [4] | Potency [6] | Potency [8] | Potency [10] | Potency [12] | Potency [13] | Potency [14] | Potency [15]

[O-][Cl+]O
inactive: Potency [1] | Potency [2] | outcome [17] | Potency [3] | Potency [18] | activity change, positive = activation [19] 8.47% | Potency [4] | Potency [5] | Potency [6] | Potency [7] | Potency [9] | Potency [10] | max response [11] 2.38% | Potency [13] | Potency [15]

O=C(NC(=O)c1c(F)cccc1F)Nc1cc(Cl)c(Oc2ncc(C(F)(F)F)cc2Cl)c(Cl)c1
inactive: Potency [1] | Potency [2] | outcome [17] | Potency [3] | Potency [6] | Potency [8] | Potency [10] | Potency [12] | Potency [13] | Potency [14] | Potency [15] | Potency [16]

O=C(N[C@H](c1ccccc1)[C@@H]1CN2CCC1CC2)c1c(Cl)ccc(C(F)(F)F)c1Cl
active: Potency [3] 182 µM | Potency [18] 39.2 µM | Potency [5] 70.2 µM | Potency [8] 78.8 µM | Potency [9] 78.8 µM | Potency [11] 70.2 µM
inactive: Potency [1] | outcome [17] | activity change, positive = activation [19] -42.3% | Potency [6] | Potency [7] | Potency [10] | Potency [13]

O=C1CN=C(c2ccccc2)c2cc(Cl)ccc2N1CC1CC1
inactive: Potency [1] | Potency [2] | outcome [17] | activity change, positive = activation [19] -41.3% | Potency [4] | Potency [6] | Potency [7] | Potency [8] | Potency [10] | Potency [12] | Potency [13] | Potency [14] | Potency [15] | Potency [16]
active: Potency [3] 94.2 µM | Potency [18] 51 µM

O=C1C(Cl)C(CCl)CN1c1cccc(C(F)(F)F)c1 (stereo unspecified)
active: Potency [5] 24.5 µM | Potency [9] 24.5 µM | Potency [11] 24.5 µM
inactive: Potency [1] | Potency [2] | outcome [17] | activity change, positive = activation [19] -29.4% | Potency [4] | Potency [6] | Potency [8] | Potency [10] | Potency [12] | Potency [13] | Potency [14] | Potency [15]

CCOC(=O)COc1cc(-c2nn(C)c(OC(F)F)c2Cl)c(F)cc1Cl
inactive: Potency [1] | Potency [2] | outcome [17] | Potency [3] | Potency [18] | activity change, positive = activation [19] 3.17% | Potency [4] | Potency [5] | Potency [6] | Potency [7] | Potency [8] | Potency [9] | Potency [10] | max response [11] -5.9% | Potency [13] | Potency [14] | Potency [15] | Potency [16]

OCCCBr
inactive: Potency [1] | Potency [2] | outcome [17] | Potency [3] | Potency [18] | activity change, positive = activation [19] -6.8% | Potency [4] | Potency [5] | Potency [6] | Potency [7] | Potency [8] | Potency [9] | Potency [10] | max response [11] -0.927% | Potency [12] | Potency [13] | Potency [15] | Potency [16]

O=C(OC1CCCCC1)c1ccccc1C(=O)OC1CCCCC1
active: Potency [3] 106 µM
inactive: Potency [1] | Potency [2] | outcome [17] | Potency [4] | Potency [5] | Potency [6] | Potency [7] | Potency [8] | Potency [9] | Potency [10] | max response [11] -29.8% | Potency [12] | Potency [13] | Potency [14] | Potency [15] | Potency [16]

CCn1cc[n+](C)c1
inactive and 1.75 µM (active): Potency [5]
active: Potency [11] 1.56 µM
inactive and 44 µM (active): Potency [7]
inactive: Potency [1] | Potency [2] | outcome [17] | Potency [4] | Potency [6] | Potency [8] | Potency [9] | Potency [10] | max response [11] 0.829% [middle of 11 runs] | Potency [12] | Potency [13] | Potency [14] | Potency [15]
inactive and 102 µM (active): Potency [3]

COc1cc(Cl)c(OC)cc1Cl
inactive: Potency [1] | Potency [2] | outcome [17] | Potency [18] | activity change, positive = activation [19] 0.702% | Potency [4] | Potency [5] | Potency [6] | Potency [8] | Potency [9] | Potency [10] | max response [11] 1.87% | Potency [12] | Potency [13] | Potency [14] | Potency [15]

ClCCCCBr
inactive: Potency [1] | Potency [2] | outcome [17] | Potency [3] | Potency [4] | Potency [5] | Potency [6] | Potency [7] | Potency [8] | Potency [9] | Potency [10] | max response [11] -9.07% | Potency [12] | Potency [13] | Potency [15] | Potency [16]

— PubChem BioAssay (Tox21)
